Screening data from PubChem BioAssay.
In the library only some 21% were active in any assay of this set; here they are far more common.
Pf growth 96h: Primary qHTS for delayed death inhibitors of the malarial parasite plastid, 96 hour incubation; P. falciparum luciferase reporter growth, 96 h; Potency, µM (titrated, usually from 28.7 µM), for the others: top-dose activity change, negative = inhibition, hits mostly inhibitors; hit rate 6.9% among 320,000; AID 504834, 2011; also: potency is read from the fitted curve at half-maximal effect; % is scaled to controls: 0 for no effect and ±100 for the full control effect
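Erythrocytes infected with luciferase-expressing P. falciparum were dispensed at 2% hematocrit and 0.05% parasitemia (final), then incubated with compounds 96 hours at 37 C in 5% CO2. Luminescence after detection reagent addition reported growth.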
NS1 function inh: qHTS Assay for Inhibitors of Influenza NS1 Protein Function. AID 2326, 2010. Potency, µM (series often up to 46.1 µM), for inactives: at the top dose activity, positive = more growth. hit rate 0.4% among 270,000; calls by dose curve; also: potency is read from the fitted curve at half-maximal effect; actives are rising curves; nearly all actives have a fitted effect of over 50% in size
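Compounds were scored for reversing the slow growth caused by influenza A NS1 in S. cerevisiae, measured by optical density at 600 nm. Assay medium contained 2% galactose at pH 6.0; NS1-free yeast of the same strain were the positive control.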
Shiga inhibitor: A qHTS for Small Molecule Inhibitors of Shiga Toxin. Vero cells, Shiga toxin protein synthesis inhibition reporter. inhibition, % at 38.7 µM. hit rate 9.2% among 290,000. AID 2315, 2010; in the data active = inhibition mostly above about 28%, no sharp cut-off; inactive = mostly below about 43%; also: 0% is about no effect
Cycloheximide cs: Cycloheximide Counterscreen for Small Molecule Inhibitors of Shiga Toxin | cell reporter, cycloheximide protein synthesis inhibition counterscreen | max response, % | hit rate 12% among 300,000 | AID 2314, 2010; in the data active = max response mostly above about 13%, no sharp cut-off; inactive = mostly below about 14%; also: read at 38.3 µM for the half of the compounds with a filed dose; 0% is about no effect
Pf growth 48h: Primary qHTS for delayed death inhibitors of the malarial parasite plastid, 48 hour incubation; AID 504832, 2011; hit rate 5.9% among 310,000; P. falciparum luciferase growth in erythrocytes, 48 h; Potency, µM (highest dose often 28.7 µM), for the others: at the highest dose activity change, negative = inhibition, hits mostly inhibitors; also: potency is read from the fitted curve at half-maximal effect; % is scaled to controls: 0 for no effect and ±100 for the full control effect
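Read-out is firefly luciferase luminescence from an integrated reporter in P. falciparum, so falling signal marks reduced parasite growth. Infected erythrocytes were at 2% hematocrit and 0.1% parasitemia (final) in Albumax-supplemented RPMI 1640.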
Sm TGR block: qHTS Assay for the Inhibitors of Schistosoma Mansoni Peroxiredoxins; Potency, µM (top dose mostly 114 µM), inactives show top-dose activity change, negative = inhibition, most hits filed as inhibitors; purified TGR, DTNB reduction, TNB absorbance 405 nm; Schistosoma mansoni thioredoxin glutathione reductase (TGR), Q962Y6; hit rate 3% among 360,000; AID 485364, 2010; also: potency is read from the fitted curve at half-maximal effect; % is scaled to controls: 0 for no effect and ±100 for the full control effect; nearly all actives have a fitted effect of over 60% in size
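First, TGR (20 nM dispensed) and NADPH were mixed with compound. Second, a 15 min room-temperature incubation followed. Third, further NADPH and then DTNB were added to start the reaction. Finally, TNB absorbance was monitored kinetically.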
An asterisk follows results filed as active; ? = inconclusive; . = not tested or not shown; [ ] = dose if it differs, or a comment. Unless noted, calls follow the shape of the dose curve; as a rule, active = well fitted curve in the direction sought with a large enough effect; inconclusive = small, poorly fitted or top-dose-only effect, or another doubt; inactive = no such curve, though single readings can be large; an effect the other way counts as inactive or inconclusive.

SMILES | Pf growth 96h | NS1 function inh | Shiga inhibitor | Cycloheximide cs | Pf growth 48h | Sm TGR block
CCOC(=O)c1cc(-c2cccs2)[nH]n1 | 34% | -7% | 60* | 22* | 36% | 1%
O=C(NCc1ccco1)c1ccc([N+](=O)[O-])o1 | ? | 2% | 50 | 12* | ? | 28µM*
Cc1cccc(C)c1NC(=O)Nc1ccc2c(c1)OCO2 | -2% | . | 38 | 27 | ? | 11%
CCN1C(=O)/C(=C\c2cn(-c3ccccc3)nc2-c2cccnc2)SC1=S | ? | 1% | -1 | -3 | 12µM* | 0%
O=C(Oc1ccccc1C(=O)Nc1ccccc1)c1ccc(Br)c([N+](=O)[O-])c1 | 41% | -41% | 26* | 50* | 33% | ?
O=C(Cn1cc([N+](=O)[O-])ccc1=O)NCC1COc2ccccc2O1 (centres undefined) | -12% | . | . | . | -6% | ?
Cc1ccc(CSCC(=O)Nc2ccccc2)cc1 | ? | -6% | 26* | 32* | -7% | -6%
COc1ccc(C2=NN(C(=S)Nc3ccccc3)C(c3ccccc3)C2)cc1 (centres undefined) | 44% | 28% | 1 | -2 | 15µM* | 0%
CC(CCc1ccccc1)NS(=O)(=O)c1ccccc1F (centres undefined) | -4% | -31% | -9 | -7 | 2% | -3%
O=S(=O)(Nc1ccc(-c2cn3ccccc3n2)cc1)c1ccccc1 | 62% | 3% | 87* | 28* | 6% | 18%
CN(Cc1cn(C)nc1-c1cccc(Cl)c1)C1CCOCC1 | 27% | -2% | -21 | -1 | 0% | ?
Cc1cccc(N(CC(=O)NCCSc2ccc(Cl)cc2)S(C)(=O)=O)c1C | . | . | . | . | . | 10%
CC1CC(C)CN(S(=O)(=O)c2ccc(C(=O)Nc3sccc3C(N)=O)cc2)C1 (centres undefined) | ? | 3% | -2 | -1 | ? | -10%
Cn1c(COc2ccc(F)cc2)nc2ccccc21 | ? | -35% | 68* | 43* | 111% | 0%
FC(F)c1nc2ccccc2[nH]1 | 174% | 6% | -10 | -2 | -16% | ?
CC1CC(C)CN(CCOc2ccccc2-c2ccccc2)C1 (centres undefined) | 10µM* | -21% | 4 | -5 | ? | 7%
Cc1c(C(=O)NCCCN2CCOCC2)sc2nc(-c3ccccc3)cn12 | ? | -4% | 13 | -2 | -5% | 1%
Cc1ccc2nc(-c3cccc(Br)c3)cc(C(=O)NC3=NCCS3)c2c1 | 45% | 11% | 76* | 15 | 4.7µM* | .
Cc1cc(=O)[nH]c2ccc(S(=O)(=O)NC3CCCCC3)cc12 | 10µM* | 8% | -3 | 2 | 0% | -18%
Cc1cccc(N2CCN(C(=O)C3CCN(C(=O)c4cc5sccc5n4C)CC3)CC2)c1C | . | . | . | . | . | -2%
Cn1cc(Br)c(C(=O)N/N=C/c2cc3ccccc3nc2Cl)n1 | ? | 12% | 50* | 15* | 60% | -5%
CC(=O)NCCn1c(SCC(=O)NCc2ccco2)nc2ccccc2c1=O | 4.7µM* | 5% | -15 | -1 | 6% | -14%
Cc1cc2oc(C(=O)N3CCN(CCc4ccccn4)CC3)c(C)c2cc1C | 3% | -16% | -7 | -2 | 7% | -1%
COCCn1c(=NC(=O)/C=C/c2cccs2)sc2cc(NC(C)=O)ccc21 | 8.3µM* | 6% | -12 | -1 | ? | -7%
CCOC(=O)c1c(C)[nH]c(C(=O)NCc2ccco2)c1C | 72% | . | 53* | 43* | 52% | 2%
SMILES | Pf growth 96h | NS1 function inh | Shiga inhibitor | Cycloheximide cs | Pf growth 48h | Sm TGR block
CCOC(=O)c1c(C)sc(-c2c(-c3ccc4c(c3)OCCO4)[nH]c3c2c(=O)n(C)c(=O)n3C)c1O | . | . | . | . | . | -3%
O=C(/C=C/c1cccs1)N1CCN(c2ccccc2F)CC1 | -6% | -11% | 63* | 15* | -1% | 7%
Cc1ccc(-c2csc(NC(=O)CSc3nc(C)cs3)n2)cc1 | 68% | 8% | 111* | 42* | 174% | -15%
CCOc1ccc(C(C)=O)cc1COc1ccc(-c2nnco2)cc1 | -103% | -4% | -22 | -5 | ? | 1%
Cc1ccc(S(=O)(=O)NCCOc2nc(N3CCOCC3)nc(N3CCOCC3)n2)cc1 | . | 0% | -15 | -4 | -23% | 26%
OC(c1ccc(Cl)cc1Cl)C(Cc1cccnc1)n1cncn1 (centres undefined) | 13µM* | 2% | -27 | 6 | ? | -13%
COc1ccc(N2C(=O)CSC23C(=O)N(CC(=O)NC2CCCC2)c2ccccc23)cc1 (centres undefined) | 8.3µM* | -11% | -4 | -3 | -5% | -10%
Cc1ccccc1CCNC(=O)c1cc(C2CC2)nc2c1cnn2C(C)C | 13µM* | . | . | . | 12µM* | 1%
COc1ccc(CCn2c(C)cc(C(=O)COC(=O)c3cnc(C)cn3)c2C)cc1 | -1% | . | . | . | 3% | 2%
COc1ccc(C(=O)O)cc1S(=O)(=O)N1CCCc2ccccc21 | 0% | 7% | 10 | -3 | -1% | -34%
O=C(O)c1ccccc1C(c1ccc(O)cc1)c1ccc(O)cc1 | -1% | 6% | 3 | -2 | -14% | ?
CCN(C(=O)COC(=O)c1c(-c2ccccc2)noc1C)c1c(N)n(Cc2ccccc2)c(=O)[nH]c1=O | ? | -6% | -31 | 1 | ? | 1%
CC(O)C(=O)N/N=C/c1cccc(Cl)c1Cl (centres undefined) | -18% | -4% | -18 | 20* | 17% | 0%
O=C(COC(=O)/C=C/c1ccc(Br)o1)Nc1ccccc1F | 11% | . | 2 | 0 | 6% | 79µM*
O=C(CN1C(=O)NC2(CCCC2)C1=O)NNC(=O)c1ccccc1 | 9% | . | . | . | 9% | -1%
O=C(Nc1ccc2c(c1)C(=O)N(CC1CCCO1)C2=O)c1cccc(Br)c1 (centres undefined) | 33% | -1% | 115* | 25* | . | -11%
COc1ccc(/C=N/NC(=O)CSCC(=O)Nc2ccccc2)cc1OC | 98% | 22% | -22 | -1 | 0% | 6%
CC(C)(C)Cc1nnc(NC(=O)c2ccc3c(c2)OCO3)s1 | -28% | 5% | 48* | 44* | 0% | -10%
CC(C)(C)c1ccc(C(=O)NCCc2csc(-c3ccc(Cl)cc3)n2)cc1 | . | . | . | . | . | 2%
Nc1ccc2c(c1)nc(Cc1ccccc1)n2CCO | -2% | 0% | 3 | -4 | 16% | 0%
Cc1cccc(CCNC(=O)c2cccc(NC3=NC4CS(=O)(=O)CC4S3)c2)c1 (centres undefined) | 15µM* | 13% | -3 | 2 | 2% | -2%
COCC(=O)N1CCCc2ccccc21 | 29% | -3% | 9 | 14 | 17% | -7%
CCOc1ccc2nc(Cl)c(C3CC(c4ccccc4)=NN3C(=O)c3ccco3)cc2c1 (centres undefined) | 2% | 9% | 8 | -2 | -3% | 0%
